Mito fusion yeast: mitochondrial division inhibition or fusion activation. S. cerevisiae fusion-defective mutant growth rescue, CellTiterGlo 48 h. Potency, µM (doses to about 46.1 µM), without a hit: top-dose growth rescue (activation), usual class: activators. actives 0.23% (n = 320,000); further: % of control where 0% means no effect; nearly all actives have a fitted effect of over 45% in size
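Luminescent cell viability in 1536-well qHTS format served as the measure of rescued growth in ts fusion-mutant S. cerevisiae cultured on non-fermentable YPEG for 48 hours at 37C.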
GLP1R inv ag: acts as inverse agonist at human GLP-1 receptor; P43220; HEK293 GLP-1R CRE-luciferase, luminescence, 24 h; GLP-1R form is constitutively active; Potency, µM (series often up to 38.3 µM), for the others: top-dose activity change, negative = inhibition, hits mostly inhibitors; actives 1.6% (n = 410,000); further: on the % scale 0 is the no-effect control and ±100 the full control effect; nearly all actives have a fitted effect of over 55% in size
Target sequence (P43220 whole entry, looked up): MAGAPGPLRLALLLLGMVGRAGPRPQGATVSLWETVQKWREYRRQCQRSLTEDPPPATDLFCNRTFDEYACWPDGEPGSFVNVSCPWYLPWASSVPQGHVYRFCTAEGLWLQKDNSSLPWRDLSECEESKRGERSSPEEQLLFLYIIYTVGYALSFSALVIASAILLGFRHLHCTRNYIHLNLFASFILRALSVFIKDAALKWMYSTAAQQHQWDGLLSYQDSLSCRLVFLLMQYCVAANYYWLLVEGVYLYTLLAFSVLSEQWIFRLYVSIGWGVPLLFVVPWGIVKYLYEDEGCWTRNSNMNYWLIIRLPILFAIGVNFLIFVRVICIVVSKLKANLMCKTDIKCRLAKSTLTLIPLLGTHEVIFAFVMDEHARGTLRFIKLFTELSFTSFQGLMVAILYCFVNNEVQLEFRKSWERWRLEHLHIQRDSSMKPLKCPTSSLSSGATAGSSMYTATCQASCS
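Seeding at 200 cells/uL, 12 h culture, 24 hr compound treatment, then luciferase reagent and a luminescence read; cells are HEK293 stably expressing a constitutively active GLP-1R plus cAMP-responsive luciferase.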
BRCA1 expr act: BRCA1 expression activation; MCF7-BRCA1-FFLuc reporter, luminescence, 48 h; response scale: scaled: vehicle 0%, 10 µM genistein 100%; Potency, µM (series often up to 46.1 µM), for inactives: at the top dose activation, usual class: activators; actives 1.1% (n = 380,000); further: nearly all actives have a fitted effect of over 80% in size
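First, MCF7-BRCA1-FFLuc cells (2000/well) attach for 2 h; next, compounds are pin-added and incubated 48 h at 37 °C; finally, luciferase reagent is added and luminescence read after 15 min.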
GLP1R cytotox: cytotoxicity in counter-screen for GLP-1R inverse agonists. HEK293 cAMP-luciferase reporter cells, luminescence, 24 h. Potency, µM (top dose mostly 38.3 µM), inactives show top-dose activity change, negative = inhibition, most hits filed as inhibitors. actives 0.13% (n = 410,000);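 further: loss of luciferase light is scored as toxicity; on the % scale 0 is the no-effect control and ±100 the full control effect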
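Seeding density was 200 cells/uL; after overnight-length (12 h) culture, 23 nL compounds went on for 24 h at 37 °C. Readout used a luciferase detection reagent, luminescence taken after 12 min at room temperature.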
GLP-1R agonist: agonists of human GLP-1 receptor; P43220; HEK293 GLP-1R CRE-luciferase, luminescence, 4-6 h; cells express a hypersensitive GLP-1R form; Potency, µM (highest dose often 45.6 µM), without a hit: top-dose activation, actives largely listed as activators; actives 0.007% (n = 380,000); further: % of control where 0% means no effect
Active calls of the source: *; ? = inconclusive; . = no result given; ! = not confirmed by another sample; [ ] = another dose, or the depositor's remark. Compounds with a hit are over-represented: about 2.8% of the library has one in this group of screens. The call rests on the fitted dose curve; in most records, active means well fitted curve in the direction sought with a large enough effect; inconclusive means small, poorly fitted or top-dose-only effect, or another doubt; inactive means no such curve, though single readings can be large; an effect the other way counts as inactive or inconclusive. Potency means the concentration at half of the fitted maximal effect.

SMILES	Mito fusion yeast	GLP1R inv ag	BRCA1 expr act	GLP1R cytotox	GLP-1R agonist
COc1cc2c(cc1OC)-c1cc(Nc3ccccc3Br)nc(=O)n1CC2	7%	131%	-5%	-7%	8.9µM*
CC1=C(C(=O)Nc2ccc(Cl)cc2)C(c2ccccc2)n2ncc(C(=O)Nc3ccccc3)c2N1 (configuration not stated)	.	?	.	-10%	.
COCC(C)NC(=O)c1cc(-c2cccc(OC)c2)on1 (configuration not stated)	-3%	19%	10µM*	0%	6%
Cc1nc(C)c(C(=O)Nc2ncc([N+](=O)[O-])s2)o1	-14%	4µM*	?	-7%	-3%
O=C(NC(=O)c1ccc(Cl)cc1)Nc1ccc(-c2cnco2)cc1	1%	.	.	.	.
O=C(CSc1nnc2ccccn12)N1CCc2ccccc21	-4%	-16%	2.8µM*	14%	0%
CCOC(=O)c1ccc(NC(=O)C(=O)NCc2ccccn2)cc1	-3%	8%	-4%	14%	4%
O=C(CSc1ccc(-c2cccs2)nn1)Nc1ccccc1	0%	-1%	-8%	17%	7%
C=CCn1c(SCC(=O)c2ccc(Cl)cc2)nnc1-c1ccc2c(c1)OCO2	.	?	-6%	-7%	9%
CSc1ccc(C(=O)c2[nH]c(=O)[nH]c2C)cc1	13µM*!	34%	27%	7%	5%
Cc1cc(C)c2cc(C(=O)N(C)C3CCN(C)CC3)[nH]c2c1	0%	5µM*	0%	7%	9%
Cc1ccc(CN(Cc2ccco2)C(=O)COc2cccc(C)c2C)o1	.	11µM*	.	4%	.
COc1cc(Cl)ccc1OCc1cc(C(=O)N2C[C@@H]3CCC[C@H]2C3)no1	0%	?	?	10%	1%
CCOC(=O)N1CCN(Cc2nc(-c3ccc(OC)cc3)no2)CC1	.	-5%	-32%	-9%	11%
S=c1nc(C23CC4CC(CC(C4)C2)C3)[nH][nH]1	-2%	12%	-11%	4%	0%
CCOC(=O)c1cc(-c2ccc(Cl)s2)[nH]n1	0%	-14%	2%	-25%	11%
COc1ccc(S(=O)(=O)NC2CC(C)(C)NC(C)(C)C2)cc1	2%	11%	-4%	-19%	-2%
CN(C(=O)c1ccco1)c1nc(-c2ccc(Cl)cc2)cs1	1%	13%	10µM*	4%	-2%
O=C(Cc1ccccc1)Nc1ccc2c(c1)CCC2	-4%	?	?	8%	12%
S=C(Nc1cccnc1)NC1CCCCCCC1	0%	?	-3%	-4%	7%
O=C(CCc1ccccc1)c1ccc2c(c1)OCCCO2	7%	-2%	3.5µM*	3%	4%
Cn1ccc2c(-c3cccc(C=O)c3)cc3c(c21)C1CCC3C1 (configuration not stated)	.	?	-12%	3%	4%
c1ccc(-n2ncc3c(NC4CCCCCC4)ncnc32)cc1	-13%	5.6µM*	?	-19%	11%
CCOC(=O)C1(CCCc2ccccc2)CCN(Cc2ccn[nH]2)CC1	-3%	4.5µM*	2%	14%	13%
O=C(CNC(=O)c1ccco1)Nc1ccc(Cl)cc1	1%	14%	13µM*	8%	6%
O=C(NCc1ccco1)c1ccc2c(=O)n(-c3ccccc3)c(=S)[nH]c2c1	-2%	-7%	-9%	13%	-9%
O=C(NC(=O)c1ccc(C(F)(F)F)cc1)Nc1ccc(-c2cnco2)cc1	-1%	3%	11%	5%	-5%
COc1ccc(NC(=O)N2CCN(C(=O)C(Cc3ccc(F)cc3)NC(C)=O)CC2)cc1 (configuration not stated)	-2%	9%[7.66 µM]	42%	-1%[7.66 µM]	1%
Clc1cccc(OCCCN2CCCC2)c1Cl	-3%	-17%	5%	5%	-7%

Screening data as filed in PubChem.
